Experimental data from PubChem BioAssay.
Activity calls are given as the source filed them.

Tests used:
[1] = tested on: PRMT1 (protein arginine N-methyltransferase 1); experiment: small molecules binding arginine methyltransferase PRMT1 – biochemical, small-molecule microarray, 635 nm fluorescence, primary screen (AID 1088); conditions: higher = more signal;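 also: binding of Prmt1 protein to compounds spotted on small-molecule microarray slides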
[2] = growth effects on S. cerevisiae YJM789 – YJM789 clinical isolate, OD600, 24 h, basal, primary screen (AID 1089); conditions: higher = more signal, called active from +8 up or from −8 down;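 also: growth of clinical yeast isolate S. cerevisiae YJM 789 seeded 1000 cells per well; test concentration not given here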
[3] = S. pombe growth modifiers, basal conditions – strain 972, OD600, 24 h, no modulator, primary screen (AID 1090);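 also: basal condition with compound alone and no growth modifier present; test concentration not given here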; conditions: S. pombe 972 growth, higher = more signal, called active from +8 up or from −8 down
[4] = budding yeast growth modifiers under rapamycin – strain BY4716, OD600, 96 h, primary screen (AID 1091); also: test concentration not given here; conditions: S. cerevisiae BY4716 + rapamycin, higher = more signal, called active from +8 up or from −8 down
[5] = molecular target: Torsin-1A-interacting protein 2 (Homo sapiens) (UniProt Q8NFQ8); experiment: small molecules binding lysate-expressed LULL1 – cell lysate, human LULL1 lysate, 635/667 nm fluorescence, primary screen (AID 1092); conditions: small-molecule microarray, hLULL1 lysate binding, 635 nm fluorescence; higher = more signal;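 also: probe is lysate of COS7 cells overexpressing human LULL1; score merges per-feature 667 nm fluorescence with signal-to-noise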
[6] = optical density change of DRC41 E. coli – strain DRC41, OD650, 24 h, E. coli filamentation project, primary screen (AID 1093);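 also: MC1000 strain lacking acrAB efflux and sulA so SOS filamentation is blocked; test concentration not given here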; conditions: E. coli DRC41 growth, higher = more signal, called active from +8 up or from −8 down
[7] = probe aLefty2 binding to arrayed compounds – biochemical, biotinylated probe, 635/667 nm fluorescence, primary screen (AID 1094); conditions: small-molecule microarray, higher = more signal;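 also: score merges spot fluorescence near 667 nm with spot signal-to-noise ratio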
[8] = tested on: Noggin (protein binding on small-molecule microarray); experiment: small molecules binding Noggin protein – biochemical, 635/667 nm fluorescence, primary screen (AID 1095); conditions: 635 nm fluorescence, higher = more signal;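 also: score merges 667 nm feature fluorescence with signal to noise over triplicate slides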
[9] = molecular target: Neurogenic locus notch homolog protein 3 (Homo sapiens) (UniProt Q9UM47); experiment: small molecules binding NOTCH3 protein – biochemical, 635/667 nm fluorescence, primary screen (AID 1096); conditions: small-molecule microarray, 635 nm fluorescence, higher = more signal
[10] = probe aEGFR binding to arrayed compounds – biochemical, biotinylated probe, 635/667 nm fluorescence, primary screen (AID 1097); conditions: small-molecule microarray, higher = more signal;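 also: probe is a biotinylated anti-EGFR antibody binding compounds printed on slides; score combines fluorescence near 667 nm and signal to noise of each spot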
[11] = tested on: Plasmodium falciparum Sir2 (PF13_0152, Sir2A); experiment: Plasmodium falciparum Sir2A binding compounds – biochemical, small-molecule microarray, 635 nm fluorescence, primary screen (AID 1098); conditions: fluorescence 635 nm, higher = more signal;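 also: score merges spot fluorescence intensity with its signal-to-noise ratio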
[12] = probe aDKK1 binding to arrayed compounds – biochemical, biotinylated probe, 635/667 nm fluorescence, primary screen (AID 1099); conditions: small-molecule microarray, higher = more signal;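 also: score merges 667nm spot fluorescence with signal to noise across triplicate slides; reference of the scale not given here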
[13] = probe aCHRDL2 binding to arrayed compounds – biochemical, biotinylated probe, 635/667 nm fluorescence, primary screen (AID 1100); conditions: small-molecule microarray, higher = more signal
[14] = change in splice reporter luminescence, either direction, cell-based, HEK293, spliceosome inhibition project, primary screen (AID 1101); conditions: HEK293 splicing luciferase reporter, 24 h, higher = more signal, called active from +8 up or from −8 down;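 also: HEK293 cells carrying a splicing-competent luciferase reporter gene; test concentration not given here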
[15] = molecular target: Fibroblast growth factor 10 (Homo sapiens) (UniProt O15520); experiment: compounds binding fibroblast growth factor 10 – biochemical, small-molecule microarray, 635 nm fluorescence, primary screen (AID 1102); conditions: FGF10 binding, fluorescence 635 nm, higher = more signal
[16] = tested on: glycogen synthase kinase-3 (GSK3A per assay name; protocol says GSK3B); experiment: compounds binding glycogen synthase kinase-3 – biochemical, small-molecule microarray, 635 nm fluorescence, GSK3A, primary screen (AID 1103); conditions: fluorescence 635 nm, higher = more signal; also: the record names both GSK3A and GSK3B
[17] = molecular target: Epidermal growth factor receptor (Homo sapiens) (UniProt P00533); experiment: compounds binding epidermal growth factor receptor – biochemical, small-molecule microarray, 635 nm fluorescence, primary screen (AID 1104); conditions: EGFR binding, higher = more signal;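 also: score merges 667 nm emission intensity with spot signal to noise over triplicate slides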
[18] = molecular target: Follistatin-related protein 3 (Homo sapiens) (UniProt O95633); experiment: compounds binding follistatin-related protein 3 – biochemical, small-molecule microarray, 635 nm fluorescence, primary screen (AID 1105); conditions: FSTL3 binding, higher = more signal;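 also: score merges emission near 667 nm and signal to noise per printed spot across three slides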
[19] = molecular target: Dickkopf-related protein 1 (Homo sapiens) (UniProt O94907); experiment: small molecules binding DKK1 protein – biochemical, small-molecule microarray, 635 nm fluorescence scan, primary screen (AID 1106); conditions: higher = more signal;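 also: score merges emission near 667 nm with signal to noise over three replicate slides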
[20] = tested on: Inhibin beta A chain (activin A); experiment: small molecules binding activin A – biochemical, small-molecule microarray, 635 nm fluorescence scan, primary screen (AID 1107); conditions: INHBA, higher = more signal;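 also: mouse activin A protein probed at 4.33 µg/mL on printed slides; score merges bound-protein fluorescence near 667 nm with spot signal-to-noise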

Dickkopf-related protein 1 (Homo sapiens), sequence (O94907 whole entry, looked up): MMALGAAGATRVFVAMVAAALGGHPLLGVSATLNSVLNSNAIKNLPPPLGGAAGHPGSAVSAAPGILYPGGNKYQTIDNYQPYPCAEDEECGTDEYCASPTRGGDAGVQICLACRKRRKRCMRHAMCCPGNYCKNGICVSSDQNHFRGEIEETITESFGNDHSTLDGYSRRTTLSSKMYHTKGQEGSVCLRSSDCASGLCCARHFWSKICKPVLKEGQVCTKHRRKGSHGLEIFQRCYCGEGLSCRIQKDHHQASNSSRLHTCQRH
Follistatin-related protein 3 (Homo sapiens), sequence (O95633 whole entry, looked up): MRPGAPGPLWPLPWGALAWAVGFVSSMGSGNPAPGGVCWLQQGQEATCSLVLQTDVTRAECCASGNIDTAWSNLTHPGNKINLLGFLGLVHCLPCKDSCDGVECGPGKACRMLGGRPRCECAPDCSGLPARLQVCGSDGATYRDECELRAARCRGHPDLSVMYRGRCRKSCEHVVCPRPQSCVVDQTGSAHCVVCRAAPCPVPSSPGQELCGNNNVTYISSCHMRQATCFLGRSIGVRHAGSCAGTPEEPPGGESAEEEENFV
Neurogenic locus notch homolog protein 3 (Homo sapiens), sequence (Q9UM47 whole entry, looked up): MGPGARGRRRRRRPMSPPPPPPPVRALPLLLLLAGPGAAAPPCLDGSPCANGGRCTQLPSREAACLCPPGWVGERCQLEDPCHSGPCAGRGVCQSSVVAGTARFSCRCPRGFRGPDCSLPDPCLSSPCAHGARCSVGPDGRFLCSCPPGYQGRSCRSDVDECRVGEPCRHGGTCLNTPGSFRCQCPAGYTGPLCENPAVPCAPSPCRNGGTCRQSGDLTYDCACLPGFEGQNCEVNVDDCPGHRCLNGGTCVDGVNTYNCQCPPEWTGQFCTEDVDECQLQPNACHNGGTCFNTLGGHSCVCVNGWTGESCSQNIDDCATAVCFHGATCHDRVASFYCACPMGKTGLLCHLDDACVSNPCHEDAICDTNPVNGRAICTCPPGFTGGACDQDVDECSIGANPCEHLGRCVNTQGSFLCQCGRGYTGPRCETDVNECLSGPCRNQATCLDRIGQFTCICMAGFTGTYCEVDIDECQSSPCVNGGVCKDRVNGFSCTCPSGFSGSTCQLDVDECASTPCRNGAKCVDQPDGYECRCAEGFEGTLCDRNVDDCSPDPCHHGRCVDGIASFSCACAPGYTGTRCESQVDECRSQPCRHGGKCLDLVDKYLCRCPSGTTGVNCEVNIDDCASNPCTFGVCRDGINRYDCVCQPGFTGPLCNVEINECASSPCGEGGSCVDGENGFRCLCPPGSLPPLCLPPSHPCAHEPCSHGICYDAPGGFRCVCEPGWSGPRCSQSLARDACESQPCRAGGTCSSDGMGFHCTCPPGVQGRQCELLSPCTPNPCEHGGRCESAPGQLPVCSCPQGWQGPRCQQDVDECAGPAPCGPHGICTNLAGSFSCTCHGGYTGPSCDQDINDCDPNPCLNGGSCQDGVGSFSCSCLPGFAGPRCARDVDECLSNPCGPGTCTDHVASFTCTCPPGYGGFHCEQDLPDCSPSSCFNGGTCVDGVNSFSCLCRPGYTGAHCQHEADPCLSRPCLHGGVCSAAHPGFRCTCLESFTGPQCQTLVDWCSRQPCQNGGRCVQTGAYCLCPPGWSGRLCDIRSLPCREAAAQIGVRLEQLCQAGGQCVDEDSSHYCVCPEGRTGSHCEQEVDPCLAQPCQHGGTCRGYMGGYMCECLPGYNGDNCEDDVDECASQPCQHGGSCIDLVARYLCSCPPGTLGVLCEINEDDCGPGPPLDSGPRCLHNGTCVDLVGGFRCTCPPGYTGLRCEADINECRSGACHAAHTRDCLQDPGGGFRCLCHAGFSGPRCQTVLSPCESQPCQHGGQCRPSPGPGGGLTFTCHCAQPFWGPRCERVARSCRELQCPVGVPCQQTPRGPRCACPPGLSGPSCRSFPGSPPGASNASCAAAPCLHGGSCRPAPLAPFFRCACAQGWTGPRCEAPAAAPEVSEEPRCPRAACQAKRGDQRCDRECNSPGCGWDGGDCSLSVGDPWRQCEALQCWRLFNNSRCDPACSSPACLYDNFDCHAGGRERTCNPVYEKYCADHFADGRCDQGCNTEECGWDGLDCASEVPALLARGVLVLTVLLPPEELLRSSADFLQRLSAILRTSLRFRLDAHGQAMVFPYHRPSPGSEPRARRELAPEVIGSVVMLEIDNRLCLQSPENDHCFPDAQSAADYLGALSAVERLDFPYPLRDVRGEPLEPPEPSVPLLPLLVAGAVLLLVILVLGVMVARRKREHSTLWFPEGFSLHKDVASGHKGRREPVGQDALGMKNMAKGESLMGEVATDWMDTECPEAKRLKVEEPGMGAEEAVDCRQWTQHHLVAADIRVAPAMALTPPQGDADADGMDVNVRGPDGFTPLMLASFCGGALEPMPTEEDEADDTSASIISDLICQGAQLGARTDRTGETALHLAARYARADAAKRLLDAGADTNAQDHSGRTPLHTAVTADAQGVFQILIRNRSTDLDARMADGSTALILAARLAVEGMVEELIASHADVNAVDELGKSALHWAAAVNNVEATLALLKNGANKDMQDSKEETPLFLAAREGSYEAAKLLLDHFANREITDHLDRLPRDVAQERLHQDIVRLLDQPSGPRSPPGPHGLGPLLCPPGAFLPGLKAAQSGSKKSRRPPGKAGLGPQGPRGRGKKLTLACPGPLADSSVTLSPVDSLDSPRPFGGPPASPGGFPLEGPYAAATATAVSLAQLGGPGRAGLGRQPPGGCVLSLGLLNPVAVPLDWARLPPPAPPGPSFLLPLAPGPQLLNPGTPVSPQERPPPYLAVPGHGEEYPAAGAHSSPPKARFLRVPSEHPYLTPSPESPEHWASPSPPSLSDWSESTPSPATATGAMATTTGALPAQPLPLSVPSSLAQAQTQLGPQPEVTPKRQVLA
Fibroblast growth factor 10 (Homo sapiens), sequence (O15520 whole entry, looked up): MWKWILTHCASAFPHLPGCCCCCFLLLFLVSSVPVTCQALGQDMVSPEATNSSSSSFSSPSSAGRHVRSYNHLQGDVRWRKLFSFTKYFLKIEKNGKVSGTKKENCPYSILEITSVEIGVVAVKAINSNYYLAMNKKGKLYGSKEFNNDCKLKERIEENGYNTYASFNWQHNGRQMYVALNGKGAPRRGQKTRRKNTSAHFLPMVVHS
Torsin-1A-interacting protein 2 (Homo sapiens), sequence (Q8NFQ8 whole entry, looked up): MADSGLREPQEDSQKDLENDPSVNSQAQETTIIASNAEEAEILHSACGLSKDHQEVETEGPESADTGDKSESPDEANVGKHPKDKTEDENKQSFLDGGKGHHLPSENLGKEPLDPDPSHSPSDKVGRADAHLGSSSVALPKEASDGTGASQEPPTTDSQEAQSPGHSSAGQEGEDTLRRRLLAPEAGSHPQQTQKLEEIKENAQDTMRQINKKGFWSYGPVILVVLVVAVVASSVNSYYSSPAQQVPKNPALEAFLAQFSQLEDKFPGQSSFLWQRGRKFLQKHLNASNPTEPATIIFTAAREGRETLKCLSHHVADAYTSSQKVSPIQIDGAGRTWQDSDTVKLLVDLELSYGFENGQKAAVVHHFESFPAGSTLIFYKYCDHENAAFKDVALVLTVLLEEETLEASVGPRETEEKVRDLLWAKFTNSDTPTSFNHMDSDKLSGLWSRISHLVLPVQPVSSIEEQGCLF
Epidermal growth factor receptor (Homo sapiens), sequence (P00533 whole entry, looked up): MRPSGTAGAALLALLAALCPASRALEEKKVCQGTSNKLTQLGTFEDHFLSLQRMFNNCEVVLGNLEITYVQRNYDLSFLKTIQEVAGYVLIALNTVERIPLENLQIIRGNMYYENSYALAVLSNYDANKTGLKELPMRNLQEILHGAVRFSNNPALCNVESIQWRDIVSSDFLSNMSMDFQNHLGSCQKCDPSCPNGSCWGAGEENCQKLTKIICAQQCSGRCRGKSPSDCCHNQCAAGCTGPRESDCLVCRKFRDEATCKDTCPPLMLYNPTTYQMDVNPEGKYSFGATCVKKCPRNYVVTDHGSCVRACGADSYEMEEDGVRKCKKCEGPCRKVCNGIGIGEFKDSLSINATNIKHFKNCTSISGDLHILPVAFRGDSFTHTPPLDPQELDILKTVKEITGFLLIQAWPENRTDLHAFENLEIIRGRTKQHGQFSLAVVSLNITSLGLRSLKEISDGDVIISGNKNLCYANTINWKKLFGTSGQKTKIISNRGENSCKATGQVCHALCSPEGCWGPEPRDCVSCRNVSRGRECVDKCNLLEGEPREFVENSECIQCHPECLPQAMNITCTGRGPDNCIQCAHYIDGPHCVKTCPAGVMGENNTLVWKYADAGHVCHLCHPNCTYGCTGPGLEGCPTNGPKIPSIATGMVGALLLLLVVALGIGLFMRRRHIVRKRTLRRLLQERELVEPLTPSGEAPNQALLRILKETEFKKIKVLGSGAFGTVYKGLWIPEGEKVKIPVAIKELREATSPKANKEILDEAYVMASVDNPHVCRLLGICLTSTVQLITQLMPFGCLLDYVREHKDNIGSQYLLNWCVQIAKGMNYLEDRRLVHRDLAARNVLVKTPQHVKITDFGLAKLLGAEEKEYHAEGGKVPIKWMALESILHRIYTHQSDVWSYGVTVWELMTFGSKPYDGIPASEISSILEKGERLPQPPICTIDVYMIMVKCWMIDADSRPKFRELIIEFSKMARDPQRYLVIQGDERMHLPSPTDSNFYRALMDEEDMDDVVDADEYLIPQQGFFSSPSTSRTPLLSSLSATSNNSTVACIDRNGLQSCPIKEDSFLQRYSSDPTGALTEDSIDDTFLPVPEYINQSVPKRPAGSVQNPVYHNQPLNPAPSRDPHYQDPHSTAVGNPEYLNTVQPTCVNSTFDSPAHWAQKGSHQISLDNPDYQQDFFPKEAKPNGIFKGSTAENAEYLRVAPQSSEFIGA

Compound | composite z-score [1] | z-score [2] | z-score [3] | z-score [4] | composite z-score [5] | z-score [6] | composite z-score [7] | composite z-score [8] | composite z-score [9] | composite z-score [10] | composite z-score [11] | composite z-score [12] | composite z-score [13] | z-score [14] | composite z-score [15] | composite z-score [16] | composite z-score [17] | composite z-score [18] | composite z-score [19] | composite z-score [20]
COCC#Cc1ccc([C@@H]2N[C@H](C(=O)O)CC[C@H]2C)cc1 | 0.13 | -1.63 (inactive) | -1.81 (inactive) | -1.34 (inactive) | 0.237 | 0.874 (inactive) | -0.186 | 0.165 | -0.54 | -0.0953 | -0.331 | 0.159 | -0.0016 | -1.63 (inactive) | 0.129 | 0.223 | 0.362 | 0.246 | 0.302 | 0.784
COCOc1ccc(Br)cc1C(=O)C=Cc1ccc2c(c1)OCO2 | 0.253 | -0.827 (inactive) | -7.01 (inactive) | 32.1 (active) | -0.57 | 0.368 (inactive) | -0.16 | 0.698 | 0.0871 | -0.0834 | -0.0162 | -0.304 | -0.662 | -0.838 (inactive) | 0.59 | -0.207 | 0.524 | 0.679 | 0.665 | 1.22
CO[C@H]1COC(=O)[C@H](C)COC(=O)[C@@H](OCc2ccccc2)C=C[C@@H]1C | 0.855 | 0.138 (inactive) | -1.28 (inactive) | -0.876 (inactive) | -0.198 | 0.554 (inactive) | -0.241 | 1 | -0.732 | -0.188 | -0.0072 | -0.386 | -0.743 | 0.0228 (inactive) | 0.083 | -0.357 | 0.274 | -0.266 | 0.32 | 0.251
CCOC(=O)[C@H](Cc1ccccc1)NC(=O)CCC1CC(OC(=O)NCCc2ccc(F)cc2)CC2(CCCC(COC(=O)NCCC(C)C)O2)O1 (stereo not given in full) | 1.56 | 0.91 (inactive) | 0.902 (inactive) | 0.783 (inactive) | 2.32 | 0.087 (inactive) | -0.145 | 1.24 | 1.07 | -0.0424 | 1.16 | -0.226 | -0.415 | -0.0793 (inactive) | 0.52 | 1.01 | 0.396 | 1.18 | 0.648 | 0.0186
COC(=O)[C@@H]1CC[C@H](C)[C@@H](c2ccc(Br)cc2)N1C[C@@H](O)CN=[N+]=[N-] | 0.382 | -1.44 (inactive) | -10.1 (active) | -0.243 (inactive) | 0.147 | 0.323 (inactive) | -0.0412 | 0.162 | 0.0511 | -0.0902 | 0.0292 | -0.0196 | -0.304 | -1.34 (inactive) | 0.189 | 0.078 | 0.532 | 0.0985 | 0.356 | -0.28
CC(C)=NO[C@@H](C)c1cn([C@H](CO)Cc2ccccc2)nn1 | 0.99 | -1.93 (inactive) | -2.29 (inactive) | -0.735 (inactive) | 1.03 | -0.409 (inactive) | -0.127 | 0.946 | 0.331 | 0.255 | 0.8 | 0.0454 | -0.832 | -0.937 (inactive) | 0.393 | 0.523 | 0.303 | 0.345 | 0.27 | 0.111
CCN1C(=O)[C@H]2[C@H]3[C@H](O)[C@H](O)CC(=NOC[C@@H](O)[C@H]4O[C@@H]5OC(C)(C)O[C@@H]5[C@H]4O)[C@@H]3CC[C@H]2C1=O | -0.556 | 0.141 (inactive) | 0.234 (inactive) | 0.33 (inactive) | -0.0973 | 0.454 (inactive) | -0.159 | 0.0713 | -0.124 | -0.0685 | 1.03 | -0.242 | -0.461 | 0.217 (inactive) | 0.203 | -0.246 | 0.227 | 0.24 | 0.284 | 0.46
CO[C@@H]1C=CCC(=O)N[C@@H](C)C(=O)OC[C@@H](NS(=O)(=O)c2ccc(C)cc2)[C@H](C)C=CCC(=O)OC[C@H]1C | 0.375 | -0.413 (inactive) | -0.266 (inactive) | -0.411 (inactive) | -1.35 | 0.0927 (inactive) | -0.15 | 0.98 | -0.381 | -0.123 | -0.401 | -0.298 | -0.748 | -0.275 (inactive) | 0.238 | -0.0731 | 0.329 | 0.828 | 0.359 | 0.976
C=CC[C@@H]1C=C[C@H](ON=C(C)CCN2CCCc3nc(C)c(C)cc32)[C@@H](CO)O1 | 1.4 | -0.367 (inactive) | 0.323 (inactive) | -0.184 (inactive) | 0.644 | 1.05 (inactive) | 0.475 | 1.09 | 0.946 | 0.142 | 1.14 | 0.381 | 0.331 | 0.0487 (inactive) | 1.01 | 1.15 | 0.759 | 1.47 | 1.32 | 2.04
CC(=O)OC[C@H]1O[C@H](C#CCC2CCCCC2)C=C[C@@H]1OC(C)=O | 1.18 | 0.877 (inactive) | -15.5 (active) | -0.525 (inactive) | 1.17 | 1.1 (inactive) | -0.194 | 0.598 | 0.568 | 0.0698 | 1.26 | -0.215 | -0.595 | -0.531 (inactive) | 1.04 | 0.719 | 0.362 | 0.674 | 0.668 | -0.222
